Experimental findings from PubChem BioAssay are described below.

Active and inactive are the calls of the source.

In one assay the target is Albumin (Bos taurus) (UniProt P02769). Put plainly: bovine serum albumin binders on microarray, profiling panel, artefact control for SMM control protein annotation, biochemical, small-molecule microarray, Alexa647 label, 635/667 nm fluorescence (AID 1118).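 Note: score merges 667 nm emission intensity and signal-to-noise per printed compound spot.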 The note with it: BSA-A647 binding, fluorescence 635 nm, higher = more signal.
A short description of assay [1]: small-molecule microarray binders of probe aXIP, primary screen, biochemical, NeuroSMM set, 635/667 nm fluorescence (AID 1119).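 Note: probe is the protein aXip251-270 applied at 1 µg/mL to compound-printed slides; binding of probe to printed compounds measured as 667 nm fluorescence plus signal to noise.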 The note with it: higher = more signal, called active from +8 up or from −8 down.
Assay [2] is described as follows: small-molecule binders of probe aNOTCH3, primary screen, biochemical, small-molecule microarray, 635/667 nm fluorescence (AID 1120).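 Note: probe is a biotin-tagged antibody raised against NOTCH3 rather than NOTCH3 protein; score merges spot fluorescence near 667 nm with spot signal to noise.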 The note with it: higher = more signal.
Assay [3] in a line: small-molecule binders of probe aNOTCH2, primary screen, biochemical, small-molecule microarray, 635/667 nm fluorescence (AID 1121).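 Note: score merges feature fluorescence read at 667 nm with its signal to noise.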 The note with it: higher = more signal.
Assay [4] deals with Carbonic anhydrase 2 (Homo sapiens) (UniProt P00918). The assay is described as follows: CAII small-molecule binders, profiling panel, biochemical, small-molecule microarray, Alexa647-labelled CAII (AID 1122). The note with it: CAII-A647 binding fluorescence, higher = more signal.
Assay [5] can be described thus: COS7 lysate on small-molecule microarray, probe aHis, 635 nm (AID 1123).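 Note: z-score combines 667nm fluorescence intensity with signal-to-noise per printed compound spot.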 The note with it: COS7 cell lysate, fluorescence, higher = more signal.
The nature of assay [6]: compound binding in COS7 lysate, probe aLAP1, primary screen, cell lysate, small-molecule microarray (AID 1124).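 Note: lysate comes from COS7 cells expressing LAP1 and is applied at 0.3 µg/mL; score merges spot fluorescence near 667 nm with signal-to-noise over triplicate slides.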 The note with it: probe aLAP1, fluorescence, higher = more signal.
The next assay relates to Sam68 (KHDRBS1). The assay is described as follows: Sam68 small-molecule binders, primary screen, biochemical, small-molecule microarray, 635 nm fluorescence (AID 1125).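 Note: score merges 667 nm channel intensity with signal to noise over triplicate slides.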 The note with it: small-molecule microarray binding, higher = more signal.
Assay [7] relates to Chordin-like protein 2 (CHRDL2). The assay is described as follows: CHRDL2 small-molecule binders, primary screen, biochemical, small-molecule microarray, 635 nm fluorescence (AID 1126).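 Note: printed compound slides probed with Chrdl2 protein at 4 µg/mL for 1 h at 4 C; score merges 667 nm emission intensity with signal to noise over three replicate slides.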 The note with it: small-molecule microarray binding, fluorescence 635 nm; higher = more signal.
Assay [8] deals with Concanavalin-A (Canavalia ensiformis) (UniProt P02866). Put plainly: ConA small-molecule binders, primary screen, artefact control for SMM control protein annotation, biochemical, small-molecule microarray, Alexa647 label, 635 nm (AID 1127).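 Note: z combines 667 nm emission intensity with signal-to-noise across three replicate slides.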 The note with it: ConA-A647 binding fluorescence, higher = more signal.
Assay [9] in a line: anti-His antibody binders, primary screen, artefact control for SMM control protein annotation, biochemical, small-molecule microarray, 635 nm fluorescence (AID 1128).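 Note: score merges feature fluorescence with signal-to-noise for each printed compound spot.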 The note with it: anti-His Alexa647 antibody binding, higher = more signal.
Assay [10] concerns Human papillomavirus type 1a E7 protein (residues 1-88). Put plainly: HPV1a E7 small-molecule binders, primary screen, biochemical, small-molecule microarray, residues 1-88, 635 nm (AID 1129). The note with it: small-molecule microarray binding, fluorescence 635 nm; higher = more signal.
Assay [11] addresses Focal adhesion kinase 1 (Homo sapiens) (UniProt Q05397). The assay is described as follows: small-molecule microarray binders of FAK, primary screen, biochemical, 635/667 nm fluorescence, BSA, DTT (AID 1130).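 Note: composite of spot emission at 667 nm and signal to noise over triplicate slides.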 The note with it: PTK2 binding, 635 nm fluorescence, higher = more signal.
For assay [12], the system named is Fibrinogen (Alexa647-labelled). The assay is described as follows: fibrinogen binders on compound microarrays, profiling panel, artefact control for SMM control-protein annotation, biochemical, small-molecule microarray, 635/667 nm fluorescence (AID 1131).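 Note: z-score merges 667 nm fluorescence with per-spot signal-to-noise over triplicate slides.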 The note with it: fibrinogen-A647 binding fluorescence, higher = more signal.
Assay [13] has as its target Follistatin (Homo sapiens) (UniProt P19883). Put plainly: follistatin binders on small-molecule microarrays, primary screen, biochemical, small-molecule microarray, 635/667 nm fluorescence (AID 1132). The note with it: FST binding, 635 nm fluorescence, higher = more signal.
For assay [14], the target named is Fibroblast growth factor 2 (Homo sapiens) (UniProt P09038). Put plainly: FGF2 binders on small-molecule microarrays, primary screen, biochemical, small-molecule microarray, 635/667 nm fluorescence (AID 1133). The note with it: small-molecule microarray binding, FGF2, fluorescence 635/667; higher = more signal.
Assay [15] in a line: mitochondrial membrane potential change in A549 cells, profiling panel, cell-based, JC-1 fluorescence, basal, 24 h, 100 nL (AID 1138).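 Note: A549 lung adenocarcinoma cells under basal conditions with no added stimulus; test concentration not given here.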 The note with it: higher = more signal.
The next assay concerns Lefty1. The assay is described as follows: Lefty1 binders on small-molecule microarrays, primary screen, biochemical, small-molecule microarray, 635/667 nm fluorescence (AID 1139). The note with it: small-molecule microarray binding, fluorescence 635/667; higher = more signal.
Assay [16] relates to wheat germ agglutinin (Triticum aestivum), Alexa647-labelled. Put plainly: wheat germ agglutinin binders on compound microarrays, profiling panel, artefact control for SMM control-protein annotation, biochemical, small-molecule microarray, 635/667 nm fluorescence (AID 1140).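 Note: score merges 667 nm feature emission with signal to noise over triplicate slides.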 The note with it: WGA-A647 binding, 635 nm fluorescence, higher = more signal.
Assay [17] deals with Luciferin 4-monooxygenase (Photinus pyralis) (UniProt P08659). Put plainly: firefly luciferase enzyme inhibitors, primary screen, biochemical, luminescence, purified enzyme, 2006 set (AID 1141).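 Note: cell-free assay with purified firefly luciferase at 100 ng per well in PBS; test concentration not given here.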 The note with it: SteadyGlo luminescence, 30 min, higher = more signal, called active from +8 up or from −8 down.
Luciferin 4-monooxygenase (Photinus pyralis), sequence (P08659 whole entry, looked up): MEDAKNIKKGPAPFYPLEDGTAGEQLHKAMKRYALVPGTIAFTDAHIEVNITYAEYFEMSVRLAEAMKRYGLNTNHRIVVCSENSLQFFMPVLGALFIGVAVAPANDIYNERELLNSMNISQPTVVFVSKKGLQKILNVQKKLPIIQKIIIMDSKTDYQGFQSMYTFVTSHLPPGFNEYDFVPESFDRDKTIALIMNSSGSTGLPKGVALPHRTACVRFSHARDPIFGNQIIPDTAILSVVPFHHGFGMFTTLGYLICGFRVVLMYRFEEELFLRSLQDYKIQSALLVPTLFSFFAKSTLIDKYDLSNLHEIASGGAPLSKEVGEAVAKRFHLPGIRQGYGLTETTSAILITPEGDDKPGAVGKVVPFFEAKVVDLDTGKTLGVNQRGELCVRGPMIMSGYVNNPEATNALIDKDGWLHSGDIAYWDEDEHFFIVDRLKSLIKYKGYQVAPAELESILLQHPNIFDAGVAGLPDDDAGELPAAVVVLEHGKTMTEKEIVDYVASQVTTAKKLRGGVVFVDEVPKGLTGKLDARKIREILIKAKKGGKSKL

Albumin (Bos taurus), sequence (P02769 whole entry, looked up): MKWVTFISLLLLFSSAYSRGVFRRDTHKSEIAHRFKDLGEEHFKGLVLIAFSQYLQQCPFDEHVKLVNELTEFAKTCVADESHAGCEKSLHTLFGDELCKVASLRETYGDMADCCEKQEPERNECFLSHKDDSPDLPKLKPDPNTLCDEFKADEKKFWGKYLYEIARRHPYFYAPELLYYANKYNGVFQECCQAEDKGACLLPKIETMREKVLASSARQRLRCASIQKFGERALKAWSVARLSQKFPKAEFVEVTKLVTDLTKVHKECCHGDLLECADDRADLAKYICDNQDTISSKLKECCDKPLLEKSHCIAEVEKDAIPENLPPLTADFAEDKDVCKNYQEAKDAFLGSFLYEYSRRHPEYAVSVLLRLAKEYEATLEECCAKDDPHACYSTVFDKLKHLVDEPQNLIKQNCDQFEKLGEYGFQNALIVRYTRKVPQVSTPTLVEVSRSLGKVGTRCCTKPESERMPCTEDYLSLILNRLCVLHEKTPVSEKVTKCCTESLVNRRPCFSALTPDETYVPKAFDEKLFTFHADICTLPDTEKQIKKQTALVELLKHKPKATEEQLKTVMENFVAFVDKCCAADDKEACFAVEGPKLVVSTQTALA
Follistatin (Homo sapiens), sequence (P19883 whole entry, looked up): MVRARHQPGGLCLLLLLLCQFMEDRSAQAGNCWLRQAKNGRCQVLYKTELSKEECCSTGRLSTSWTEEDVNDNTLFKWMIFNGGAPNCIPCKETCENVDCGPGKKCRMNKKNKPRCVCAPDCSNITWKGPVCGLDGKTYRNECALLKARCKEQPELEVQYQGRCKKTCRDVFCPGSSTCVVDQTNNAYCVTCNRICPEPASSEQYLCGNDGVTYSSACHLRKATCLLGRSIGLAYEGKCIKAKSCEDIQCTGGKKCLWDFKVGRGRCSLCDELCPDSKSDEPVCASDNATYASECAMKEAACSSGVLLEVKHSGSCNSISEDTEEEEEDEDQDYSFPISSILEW
Fibroblast growth factor 2 (Homo sapiens), sequence (P09038 whole entry, looked up): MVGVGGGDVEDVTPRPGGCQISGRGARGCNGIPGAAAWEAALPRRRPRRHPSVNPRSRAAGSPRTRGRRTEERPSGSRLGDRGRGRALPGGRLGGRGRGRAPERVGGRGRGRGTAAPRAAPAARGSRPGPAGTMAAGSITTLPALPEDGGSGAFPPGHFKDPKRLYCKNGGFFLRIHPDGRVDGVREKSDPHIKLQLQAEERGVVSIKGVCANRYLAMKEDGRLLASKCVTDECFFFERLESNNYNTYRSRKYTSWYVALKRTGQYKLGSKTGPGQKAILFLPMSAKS
Focal adhesion kinase 1 (Homo sapiens), sequence (Q05397 whole entry, looked up): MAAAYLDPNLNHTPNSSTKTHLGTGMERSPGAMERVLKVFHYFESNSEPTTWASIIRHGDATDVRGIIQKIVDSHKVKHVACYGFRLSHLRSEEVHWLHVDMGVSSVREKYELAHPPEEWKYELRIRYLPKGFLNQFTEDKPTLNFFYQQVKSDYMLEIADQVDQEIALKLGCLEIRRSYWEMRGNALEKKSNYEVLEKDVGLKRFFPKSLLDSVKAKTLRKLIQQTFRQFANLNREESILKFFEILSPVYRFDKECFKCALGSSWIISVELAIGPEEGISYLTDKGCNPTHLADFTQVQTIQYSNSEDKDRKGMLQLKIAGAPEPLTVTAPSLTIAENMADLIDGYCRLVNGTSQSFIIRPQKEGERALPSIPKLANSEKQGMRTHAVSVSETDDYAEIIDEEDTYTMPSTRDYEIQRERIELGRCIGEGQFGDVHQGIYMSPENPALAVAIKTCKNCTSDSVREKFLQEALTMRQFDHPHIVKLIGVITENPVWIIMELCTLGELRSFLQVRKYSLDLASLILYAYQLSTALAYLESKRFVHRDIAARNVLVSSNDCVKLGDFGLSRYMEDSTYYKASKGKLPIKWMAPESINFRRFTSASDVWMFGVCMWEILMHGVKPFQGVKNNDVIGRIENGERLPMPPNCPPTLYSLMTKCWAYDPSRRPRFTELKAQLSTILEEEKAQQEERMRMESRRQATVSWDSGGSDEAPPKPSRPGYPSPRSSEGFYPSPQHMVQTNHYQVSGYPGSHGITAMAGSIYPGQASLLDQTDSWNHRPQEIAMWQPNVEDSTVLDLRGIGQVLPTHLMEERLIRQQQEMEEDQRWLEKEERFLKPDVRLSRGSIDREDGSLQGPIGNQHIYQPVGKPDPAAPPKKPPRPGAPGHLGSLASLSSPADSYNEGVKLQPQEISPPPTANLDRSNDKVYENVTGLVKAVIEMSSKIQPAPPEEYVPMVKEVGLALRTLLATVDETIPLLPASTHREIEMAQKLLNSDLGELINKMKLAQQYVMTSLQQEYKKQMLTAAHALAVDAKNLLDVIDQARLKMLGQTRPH
Concanavalin-A (Canavalia ensiformis), sequence (P02866 whole entry, looked up): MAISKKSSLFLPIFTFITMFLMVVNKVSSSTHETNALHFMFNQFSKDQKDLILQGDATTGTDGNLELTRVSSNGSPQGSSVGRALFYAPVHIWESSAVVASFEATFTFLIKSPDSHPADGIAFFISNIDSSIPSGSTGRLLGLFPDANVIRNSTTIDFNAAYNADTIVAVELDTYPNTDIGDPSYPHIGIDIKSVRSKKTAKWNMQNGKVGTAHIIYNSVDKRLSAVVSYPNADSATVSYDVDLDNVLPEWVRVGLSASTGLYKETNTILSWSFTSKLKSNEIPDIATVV

`O=C1NC(=O)C2C1C=CC(C(O)c1ccco1)N2Nc1ccccn1` (stereo not given): the composite z-score was -0.176 in the assay with Albumin (Bos taurus); -0.133 in [2]; -0.0567 in assay [3]; 0.713 in assay [4]; 0.0264 in assay [5]; 0.861 in assay [6]. For the same molecule, the composite z-score in the assay with Sam68 (KHDRBS1) is 0.14; in [7], 0.146; in [8], -0.0501; in assay [9], -0.324; in [10] it was -0.0286; in [11], -0.429. For the same molecule, the composite z-score in [12] was -0.17; in [13] it was 0.292; in assay [14] it was -0.127; in the assay on Lefty1, -0.042; in assay [16], 0.325. For the same molecule, the composite Z-score in assay [1] was 0.0674 (inactive). In addition, the z-score in [15] was -0.109; in assay [17], -1.42 (inactive).

With `O=c1n(-c2ccccc2)c(=O)n2n1CC(COc1ccccc1)=C([C@H](O)CCc1ccccc1)[C@@H]2CO`, the composite z-score with Albumin (Bos taurus) is -0.341; in [2], -0.187; in assay [3] it was -0.0895; in [4] it was -0.241; in [5], 0.277; in [6], -0.408. Moreover, the composite z-score is -0.0362 in the assay with Sam68 (KHDRBS1); 0.315 in [7]; -0.352 in assay [8]; 0.308 in assay [9]; 0.0864 in assay [10]; -0.18 in assay [11]. Besides, the composite z-score in assay [12] was 0.783; in [13] it was 0.415; in assay [14], 1.14; in the assay on Lefty1, 0.635; in assay [16] it was 0.576. Besides, the composite Z-score in [1] was 0.11 (inactive). The figures for the z-score in assay [15] and in assay [17] were 0.77 and -1.35 (inactive), respectively.

In the case of `COc1ccc(CCNC(=O)[C@@]2(Sc3ccc(C)cc3)CC(=O)N(C3Cc4ccccc4C3)[C@@H]2c2ccc(CO)cc2)cc1`, the composite z-score in the assay with Albumin (Bos taurus) is 0.575; in [2], 0.0522; in assay [3] it was 0.0407; in assay [4], 0.274; in assay [5], 1.23; in assay [6], 0.661. In addition, the composite z-score worked out at 1.3 with Sam68 (KHDRBS1); 1.5 in [7]; 1.14 in [8]; 1.27 in assay [9]; 1.21 in assay [10]; 1.54 in assay [11]. For the same molecule, the composite z-score stood at 0.434 in assay [12]; 1.65 in assay [13]; 2.16 in [14]; 1.44 in the assay on Lefty1; 0.437 in assay [16]. Further, the composite Z-score in assay [1] was -0.413 (inactive). The z-score in assay [15] was 0.927; in assay [17] it was 0.529 (inactive).

For the molecule `Cc1ccc(S[C@]2(C(=O)O)CC(=O)N(Cc3ccccc3Cl)[C@@H]2c2ccc(CO)cc2I)cc1`, the composite z-score with Albumin (Bos taurus) was 0.0877; in [2], -0.515; in assay [3], -0.269; in [4], 0.31; in assay [5] it was 0.546; in assay [6], -0.635. Besides, the composite z-score is 0.409 in the assay on Sam68 (KHDRBS1); -0.0996 in [7]; -0.1 in [8]; 0.12 in assay [9]; 0.193 in [10]; 0.287 in assay [11]. The composite z-score in assay [12] is -0.147; in [13], 0.257; in assay [14], 0.261; with Lefty1, -1.23; in assay [16] it was 0.435. Further, the composite Z-score in assay [1] was -0.648 (inactive). Further, the z-score in assay [15] was -0.134; in assay [17], 0.341 (inactive).

For `[N-]=[N+]=Nc1ccccc1C[C@]1(C(N)=O)N=C(c2ccc(OCCCO)cc2)O[C@H]1c1ccccc1N=[N+]=[N-]`, the composite z-score with Albumin (Bos taurus) was 0.92; in assay [2], 0.231; in assay [3], -0.0091; in [4], 0.672; in [5] it was 0.0754; in [6], 0.193. In addition, the composite z-score was 1.31 with Sam68 (KHDRBS1); -0.321 in assay [7]; 1.12 in assay [8]; 1.91 in [9]; 1.21 in assay [10]; -0.0221 in assay [11]. Besides, the composite z-score in [12] was 0.941; in assay [13], 0.228; in [14], 0.132; in the assay on Lefty1 it was -0.24; in [16], 0.448. For the same molecule, the composite Z-score in assay [1] is -0.199 (inactive). In addition, the z-score was -0.777 in [15] and -4.76 (inactive) in [17].
